Activity calls are given as the source filed them. The calls were made as follows: active = hit-call score of the fitted dose curve at least 0.9, where 1 is the maximum; inactive = score below 0.9.

In test [1] the target is CCAAT/enhancer-binding protein beta (Homo sapiens) (UniProt P17676). Description: ATG_C_EBP_CIS: Attagene CIS-FACTORIAL HepG2 Assay for human CCAAT/Enhancer Binding Protein (C/EBP) beta (AID 2282927). To be noted: HepG2 Attagene cis-factorial transcription factor reporter; actives raise or lower the signal. A digest of the protocol: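 HepG2 transiently transfected with multiplexed reporter units under cis-regulatory promoters reporting endogenous C/EBPb activity. After 24 h exposure, reporter mRNA assayed by RT-PCR, fluorescent labelling, HpaI digestion and capillary electrophoresis; bidirectional fitting versus DMSO.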

A short description of test [2]: ATG_CMV_CIS: Attagene CIS-FACTORIAL HepG2 Assay for human CMV (Internal Marker) (AID 2282928).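 Also: endpoint acts as a background internal control marker rather than a target.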 The note with it: HepG2 CMV promoter reporter, transcription factor profiling; actives raise or lower the signal. A digest of the protocol:
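CMV internal-marker background readout in transiently transfected HepG2 cells bearing cis-regulated reporter units. Reporter mRNA is measured 24 h after dosing by RT-PCR and capillary electrophoresis, with bidirectional fitting against DMSO.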

Test [3] is described as follows: ATG_DR4_LXR_CIS: Attagene CIS-FACTORIAL HepG2 Assay for human Liver X Receptor (LXR), DR4 submotif (AID 2282929). To be noted: HepG2 Attagene DR4 cis-reporter, mRNA transcription; actives raise or lower the signal. A digest of the protocol: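 Endogenous factor activity at a DR4 cis-element is read as reporter mRNA in transiently transfected HepG2 cells. Exposure lasts 24 h; transcripts are amplified, fluorescently labelled and sized by capillary electrophoresis, with DMSO as baseline.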

Test [4] deals with Aryl hydrocarbon receptor (Homo sapiens) (UniProt P35869). Description: ATG_Ahr_CIS: Attagene CIS-FACTORIAL HepG2 Assay for human Aryl Hydrocarbon Receptor (Ahr) (AID 2282930). The note with it: HepG2 AhR cis-factorial reporter transcription; actives raise or lower the signal. In outline:
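HepG2 cells transiently transfected with cis-element-driven multiplexed reporter units; endogenous AhR activity read as reporter mRNA 24 h after dosing, via RT-PCR, 6-FAM labelling, HpaI digestion and capillary electrophoresis. Bidirectional fit relative to DMSO.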

Test [5] is described as follows: ATG_AP_1_CIS: Attagene CIS-FACTORIAL HepG2 Assay for human Activator Protein 1 (AP-1) (AID 2282931). The note with it: HepG2 Attagene cis-factorial AP-1 reporter mRNA; actives raise or lower the signal. In outline: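 Fluorescence of labelled PCR fragments separated by capillary electrophoresis gives reporter mRNA levels. HepG2 with transfected cis-regulated reporter units, 24 h exposure; DMSO serves as baseline for bidirectional curve fits.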

A short description of test [6]: ATG_AP_2_CIS: Attagene CIS-FACTORIAL HepG2 Assay for human Activator Protein 2 (AP-2) (AID 2282932). To be noted: HepG2 AP-2 cis-reporter, Attagene transcription factor profiling; actives raise or lower the signal. In outline:
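HepG2 cells transiently transfected with cis-element reporter units and exposed for 24 h. Reporter mRNA measured by RT-PCR, FAM labelling, HpaI digestion and capillary electrophoresis. Changes in either direction fitted relative to DMSO.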

Test [7] in a line: ATG_BRE_CIS: Attagene CIS-FACTORIAL HepG2 Assay for human Bone Morphogenetic Protein (BMP) Response Element (BRE) (AID 2282933). The note with it: HepG2 BMP response element reporter, Attagene transcription factor profiling; actives raise or lower the signal. A digest of the protocol: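 Endogenous transcription factor activity at a BMP response element was monitored in transfected HepG2 cells 24 h after dosing. Fluorescent RT-PCR products were resolved by capillary electrophoresis, and activity was fitted in both directions versus DMSO.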

For test [8], the target named is Retinoic acid receptor alpha (Homo sapiens) (UniProt P10276). Put plainly: ATG_DR5_RAR_CIS: Attagene CIS-FACTORIAL HepG2 Assay for human Retinoic Acid Receptor Alpha (RARE), DR5 submotif (AID 2282934). To be noted: HepG2 Attagene cis-factorial RARE DR5 reporter, mRNA; actives raise or lower the signal. A digest of the protocol:
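HepG2 cells transiently transfected with multiplexed reporter units; DR5 cis-element drives reporter through endogenous transcription factors. After 24 h dosing, reporter mRNA quantified by RT-PCR, fluorescent labeling, HpaI digestion and capillary electrophoresis; bidirectional fitting versus DMSO.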

Test [9] deals with Transcription factor E2F1 (Homo sapiens) (UniProt Q01094). Description: ATG_E2F_CIS: Attagene CIS-FACTORIAL HepG2 Assay for human E2F Transcription Factor 1 (AID 2282935). To be noted: HepG2 Attagene cis-reporter, E2F reporter RNA transcripts; actives raise or lower the signal. In outline: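 Endogenous E2F1 activity read through cis-promoter reporter units transfected into HepG2. After 24 h compound treatment, reporter mRNA measured by RT-PCR, HpaI digestion and capillary electrophoresis. Bidirectional fit versus DMSO.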

The nature of test [10]: ATG_E_Box_CIS: Attagene CIS-FACTORIAL HepG2 Assay for human Enhancer Box (E-box) (AID 2282936). To be noted: HepG2 E-box cis-reporter transcription, actives raise or lower the signal. In outline:
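HepG2 cells transiently transfected with multiplexed cis-element reporter units, dosed 24 h; reporter mRNA quantified by RT-PCR, 6-FAM labelling, HpaI digestion and capillary electrophoresis. E-box (USF1) signal fitted bidirectionally vs DMSO.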

Test [11] in a line: ATG_M_61_CIS: Attagene CIS-FACTORIAL HepG2 Assay for M61 Transcription Factor (Internal Marker) (AID 2282937). To be noted: HepG2 Attagene CIS-FACTORIAL M61 internal marker reporter; actives raise or lower the signal. A digest of the protocol:
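This endpoint serves as an internal background control within a multiplexed HepG2 cis-reporter panel. Cells are exposed for 24 h; reporter mRNA is amplified, fluorescently labelled and sized by capillary electrophoresis, with DMSO as negative control.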

A short description of test [12]: ATG_M_19_CIS: Attagene CIS-FACTORIAL HepG2 Assay for M19 Transcription Factor (Internal Marker) (AID 2282939). The note with it: HepG2 Attagene CIS-FACTORIAL M19 internal marker reporter; actives raise or lower the signal. In outline:
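Background-control endpoint from a multiplexed HepG2 reporter panel. Cells carrying cis-regulated reporter constructs are treated 24 h, then reporter transcripts are amplified, fluorescently labelled and sized by capillary electrophoresis. DMSO defines baseline.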

Test [13] can be described thus: ATG_ERE_CIS: Attagene CIS-FACTORIAL HepG2 Assay for Estrogen Response Element (ERE) (AID 2282940). To be noted: HepG2 ERE cis-reporter, Attagene RNA transcript; actives raise or lower the signal. In outline:
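Cells used were human hepatoma HepG2, transfected with multiple reporter transcription units under cis-regulatory promoters. Reporter mRNA, read 24 h post-dosing via fluorescent RT-PCR products on capillary electrophoresis, was fitted bidirectionally relative to DMSO.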

Test [14] is described as follows: ATG_Ets_CIS: Attagene CIS-FACTORIAL HepG2 Assay for human Erythroblast Transformation Specific (ETS) (AID 2282941). To be noted: HepG2 ETS cis-reporter transcription, actives raise or lower the signal. In outline:
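HepG2 cells transfected with multiple cis-regulated reporter units measuring endogenous ETS-driven transcription, 24 h after dosing. Reporter mRNA quantified by RT-PCR with capillary electrophoresis; bidirectional fit relative to DMSO.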

Test [15] has as its target Hepatocyte nuclear factor 3-beta (Homo sapiens) (UniProt Q9Y261). Put plainly: ATG_FoxA2_CIS: Attagene CIS-FACTORIAL HepG2 Assay for human Forkhead box A2 (FOXA2) (AID 2282942). To be noted: HepG2 cis-reporter transcription factor activity, 24 h; actives raise or lower the signal. A digest of the protocol:
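Cells: HepG2, transient multiplex reporter transfection. Exposure 24 h. Detection: reporter-specific RT-PCR, fluorescent labelling, restriction digest, capillary electrophoresis. Analysis: bidirectional curve fit, DMSO as negative control.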

Test [16] in a line: ATG_FoxO_CIS: Attagene CIS-FACTORIAL HepG2 Assay for human Forkhead box O (FoxO) (AID 2282943). The note with it: HepG2 Attagene cis-reporter, FoxO element, mRNA; actives raise or lower the signal. In outline:
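HepG2 cells transiently transfected with cis-element-driven reporter units report endogenous FoxO activity. After 24 h chemical exposure, reporter mRNA quantified by RT-PCR, fluorescent labeling, HpaI digestion and capillary electrophoresis; bidirectional fit versus DMSO.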

Test [17] can be described thus: ATG_GATA_CIS: Attagene CIS-FACTORIAL HepG2 Assay for human GATA Binding Protein (AID 2282944). To be noted: HepG2 GATA cis-element reporter, Attagene multiplex mRNA; actives raise or lower the signal. In outline:
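Endogenous transcription factor activity was captured through cis-promoter-driven reporters in transfected HepG2 cells. After 24 h exposure, reporter transcripts were quantified by RT-PCR with fluorescent capillary electrophoresis, and responses fitted both directions against DMSO.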

The nature of test [18]: ATG_GLI_CIS: Attagene CIS-FACTORIAL HepG2 Assay for human Zinc Finger Protein GLI1 (AID 2282945). To be noted: HepG2, Attagene cis-factorial reporter mRNA, GLI element; actives raise or lower the signal. A digest of the protocol:
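Transiently transfected HepG2 cells report endogenous transcription factor activity via cis-element-driven reporter units. After 24 h compound exposure, reporter mRNA was measured by RT-PCR with capillary electrophoresis; bidirectional fitting against DMSO baseline.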

A short description of test [19]: ATG_EGR_CIS: Attagene CIS-FACTORIAL HepG2 Assay for human Early Growth Response 1 (EGR1) (AID 2282938). The note with it: HepG2 Attagene CIS-FACTORIAL EGR reporter mRNA; actives raise or lower the signal. A digest of the protocol: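 HepG2, transient MRTU transfection (cis promoters), 24 h compound. RNA → RT (oligo-dT) → PCR → 6-FAM labelling → HpaI cut → CE fluorescence. Bidirectional fit, DMSO baseline.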

Chain of Retinoic acid receptor alpha (Homo sapiens) (P10276 whole entry, looked up): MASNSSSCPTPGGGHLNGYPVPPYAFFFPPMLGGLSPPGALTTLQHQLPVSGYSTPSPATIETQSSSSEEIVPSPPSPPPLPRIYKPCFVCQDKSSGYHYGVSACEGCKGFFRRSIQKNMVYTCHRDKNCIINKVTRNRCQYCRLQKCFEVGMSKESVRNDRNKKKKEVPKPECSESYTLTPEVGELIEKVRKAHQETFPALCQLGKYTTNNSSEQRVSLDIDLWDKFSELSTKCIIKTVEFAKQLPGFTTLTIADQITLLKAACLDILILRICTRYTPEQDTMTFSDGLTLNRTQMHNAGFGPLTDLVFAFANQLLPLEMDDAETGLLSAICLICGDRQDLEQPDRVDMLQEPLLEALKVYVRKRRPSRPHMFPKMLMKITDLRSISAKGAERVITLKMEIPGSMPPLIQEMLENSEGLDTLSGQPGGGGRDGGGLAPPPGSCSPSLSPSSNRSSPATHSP
Chain of CCAAT/enhancer-binding protein beta (Homo sapiens) (P17676 whole entry, looked up): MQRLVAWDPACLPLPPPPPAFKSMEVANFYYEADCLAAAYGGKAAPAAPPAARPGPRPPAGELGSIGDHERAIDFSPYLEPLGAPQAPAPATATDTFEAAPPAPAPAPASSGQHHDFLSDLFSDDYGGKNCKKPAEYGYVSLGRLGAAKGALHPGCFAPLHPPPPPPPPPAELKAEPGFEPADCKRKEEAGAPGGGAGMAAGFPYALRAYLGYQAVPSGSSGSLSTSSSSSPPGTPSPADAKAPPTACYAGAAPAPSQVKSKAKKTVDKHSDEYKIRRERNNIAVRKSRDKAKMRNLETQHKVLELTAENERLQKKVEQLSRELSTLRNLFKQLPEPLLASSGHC
Chain of Hepatocyte nuclear factor 3-beta (Homo sapiens) (Q9Y261 whole entry, looked up): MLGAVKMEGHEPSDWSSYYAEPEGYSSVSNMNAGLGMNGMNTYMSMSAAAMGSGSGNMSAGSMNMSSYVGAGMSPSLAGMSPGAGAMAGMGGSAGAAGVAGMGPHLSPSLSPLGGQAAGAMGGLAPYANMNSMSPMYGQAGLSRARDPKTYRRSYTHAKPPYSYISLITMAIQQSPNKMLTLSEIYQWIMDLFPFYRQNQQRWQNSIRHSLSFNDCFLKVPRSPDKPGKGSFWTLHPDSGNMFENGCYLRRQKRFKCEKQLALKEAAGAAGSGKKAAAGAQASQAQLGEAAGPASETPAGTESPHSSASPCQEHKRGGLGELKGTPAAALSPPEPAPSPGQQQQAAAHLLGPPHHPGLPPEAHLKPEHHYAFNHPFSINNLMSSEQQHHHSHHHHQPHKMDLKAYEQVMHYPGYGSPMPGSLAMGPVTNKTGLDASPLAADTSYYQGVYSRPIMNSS
Chain of Aryl hydrocarbon receptor (Homo sapiens) (P35869 whole entry, looked up): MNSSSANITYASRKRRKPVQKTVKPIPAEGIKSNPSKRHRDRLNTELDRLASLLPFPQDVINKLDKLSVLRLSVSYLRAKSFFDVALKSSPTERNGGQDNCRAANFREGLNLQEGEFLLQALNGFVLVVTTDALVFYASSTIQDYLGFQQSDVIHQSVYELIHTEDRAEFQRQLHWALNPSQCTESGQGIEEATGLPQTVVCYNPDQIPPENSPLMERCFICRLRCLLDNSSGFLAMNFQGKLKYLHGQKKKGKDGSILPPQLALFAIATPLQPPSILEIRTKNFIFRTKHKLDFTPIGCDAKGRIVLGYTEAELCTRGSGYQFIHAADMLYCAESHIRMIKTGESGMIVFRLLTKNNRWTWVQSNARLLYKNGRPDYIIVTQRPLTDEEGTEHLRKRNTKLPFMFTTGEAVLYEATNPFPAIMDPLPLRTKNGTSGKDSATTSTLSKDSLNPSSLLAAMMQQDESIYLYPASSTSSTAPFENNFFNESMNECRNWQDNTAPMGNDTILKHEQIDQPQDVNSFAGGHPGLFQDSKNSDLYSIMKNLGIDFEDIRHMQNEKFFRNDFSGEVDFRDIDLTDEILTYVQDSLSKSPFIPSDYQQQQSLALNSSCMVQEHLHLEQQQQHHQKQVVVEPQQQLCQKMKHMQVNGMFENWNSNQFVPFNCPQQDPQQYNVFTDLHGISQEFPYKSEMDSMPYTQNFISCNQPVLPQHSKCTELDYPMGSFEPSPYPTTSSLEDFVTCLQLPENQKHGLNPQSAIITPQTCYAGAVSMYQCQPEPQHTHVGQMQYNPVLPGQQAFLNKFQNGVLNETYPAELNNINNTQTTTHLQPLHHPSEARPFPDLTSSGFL
Chain of Transcription factor E2F1 (Homo sapiens) (Q01094 whole entry, looked up): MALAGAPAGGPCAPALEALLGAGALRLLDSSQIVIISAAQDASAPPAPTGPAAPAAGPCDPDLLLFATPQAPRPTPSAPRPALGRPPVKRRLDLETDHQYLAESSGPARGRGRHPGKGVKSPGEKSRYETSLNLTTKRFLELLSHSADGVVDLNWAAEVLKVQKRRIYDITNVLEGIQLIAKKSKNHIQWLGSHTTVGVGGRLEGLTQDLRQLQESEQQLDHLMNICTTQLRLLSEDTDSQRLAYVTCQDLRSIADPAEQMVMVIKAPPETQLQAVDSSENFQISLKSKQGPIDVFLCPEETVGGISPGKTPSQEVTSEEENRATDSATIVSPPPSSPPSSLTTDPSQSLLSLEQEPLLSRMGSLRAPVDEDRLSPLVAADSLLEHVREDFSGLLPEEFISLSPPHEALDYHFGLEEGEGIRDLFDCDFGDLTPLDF

In the case of `CC1=NC(C)OC1C` (centres undefined), the result in [1], in [3], in test [4], in test [6], in test [7] and in [8] was inactive. The result in [9], in test [10], in test [11], in test [12], in test [13] and in test [14] was inactive. Also, the call in [15], in test [16], in test [17] and in test [18] was inactive. The AC50 (in general, the concentration at which the activity in the assay is half-maximal) in test [2] is 153 µM (active); in test [5], 100 µM (active).

As to `CC1OC1C1CCC2(C)OC2C1` (centres undefined), the outcome in test [1], in test [2], in test [3], in test [4], in test [5] and in test [7] was inactive. Further, the molecule was called inactive in [8], in test [9], in test [10], in test [11], in [19] and in test [12]. For the same molecule, the molecule was called inactive in [13], in test [14], in test [16], in [17] and in test [18].

Take `c1ccc(-c2ccccn2)nc1`: the outcome in test [1], in test [2], in [3], in [5], in [7] and in test [8] was inactive. Besides, the call in test [9], in test [11], in test [19], in test [12], in [13] and in test [14] was inactive. In addition, the result in test [15], in test [16], in test [17] and in test [18] was inactive.

On to `NNC(=O)c1cccc(C(=O)NN)c1`, for which the result in test [1], in test [2], in [4], in test [5], in test [6] and in [7] was inactive. Further, the result in test [9], in [10], in [11], in test [19], in test [12] and in test [13] was inactive. The molecule was classed as inactive in test [14], in [15], in [17] and in [18].

As for `O=C1CC2CC1C1CCCC21` (centres undefined), the outcome in test [1], in test [2], in test [4], in test [5], in [6] and in [7] was inactive. Further, the molecule was called inactive in test [8], in test [9], in test [10], in [11], in test [19] and in test [12]. Also, the call in test [14], in [16] and in test [18] was inactive. Besides, the AC50 in test [13] was 19.8 µM (active).

In the case of `CO[Si](OC)(OC)c1ccccc1`, the result in test [1], in [2], in test [3], in test [4], in [5] and in [6] was inactive. The result in [7], in test [8], in [9], in [11], in test [19] and in [12] was inactive. Moreover, the call in test [13], in test [14], in test [15] and in test [18] was inactive.

Source of the values: PubChem BioAssay (EPA / NIEHS).
